Results on 18 compounds are retold here after PubChem BioAssay.

Values without a mark were called inactive. The rule behind the calls is not given here.

In this assay the target is Pantothenate synthetase (Mycobacterium tuberculosis (strain ATCC 25618 / H37Rv)) (UniProt P9WIL5). As to the kind of experiment: Coupled enzyme confirmation of inhibitors against recombinant Mtb PanC (AID 375).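 Note: 0% = full reaction with vehicle and 100% = no enzyme background.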 The conditions noted are these: coupled enzyme assay; at 10 µM, hits give high values.
Sequence of Pantothenate synthetase (Mycobacterium tuberculosis (strain ATCC 25618 / H37Rv)) (P9WIL5 whole entry, looked up): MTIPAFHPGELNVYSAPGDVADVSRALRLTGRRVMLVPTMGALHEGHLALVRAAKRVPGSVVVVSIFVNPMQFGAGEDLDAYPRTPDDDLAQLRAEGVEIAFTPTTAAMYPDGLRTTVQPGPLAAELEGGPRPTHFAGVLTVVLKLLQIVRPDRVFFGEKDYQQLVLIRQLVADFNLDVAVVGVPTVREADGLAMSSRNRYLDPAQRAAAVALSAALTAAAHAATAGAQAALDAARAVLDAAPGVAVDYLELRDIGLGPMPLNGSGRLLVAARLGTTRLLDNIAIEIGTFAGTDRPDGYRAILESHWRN
As for `CSc1ccccc1NC(=O)c1noc2c1CCC2`, the inhibition was 0%.

With `CCC(C(=O)Nc1ccccc1C(=O)N1CCCC1)N1C(=O)c2ccccc2C1=O` (stereo not drawn), the inhibition is 6%. Consider `O=C(Nc1ccc(NC(=O)c2ccco2)nc1)c1cccnc1`, for which the inhibition is 0%. With `N#C/C(C(=O)c1ccccc1)=C1/CCCN1`, the inhibition was 3%.

Turning to `CCOCCCNCC(=O)N1CCN(S(=O)(=O)c2ccc(C)cc2)CC1`, the inhibition is 0%. The value for `O=C(NCc1cccs1)C1CCN(S(=O)(=O)c2cccs2)CC1` was 0%.

Regarding `COCCn1nnnc1C(c1ccccc1OC)N1CCc2ccccc2C1` (stereo not drawn), the inhibition was 0%. On to `COc1ccc(NC(=O)CCc2ccccc2)cc1NC(=O)c1ccco1`, for which the inhibition was 9%. `O=C(CSc1nnc(-c2cccs2)o1)N1CCOCC1`: the inhibition is 0%. `CC(=O)c1cc2c(cc1NC(=O)CN1CCN(C(=O)c3ccco3)CC1)OCO2`: the inhibition is 4%. Regarding `c1ccc(CSCc2cn3ccsc3n2)cc1`, the inhibition was 0%. Take `CCOC(=O)N1CCC(NC(=O)c2ccc3c(c2)N(CC)CCS3)CC1`: the inhibition is 5%.

As for `COC(=O)Cn1cc(C(=O)c2cccs2)c2ccccc21`, the inhibition is 0%. Turning to `CCOC(=O)c1sc2nc(SCC#N)n(CCCN3CCCC3=O)c(=O)c2c1C`, the inhibition was 0%. Regarding `c1ccc(-c2nc3cnccn3c2Nc2ccc3c(c2)OCCO3)cc1`, the inhibition is 0%. Next, `Cc1ccc(-c2ccc(SCC(=O)Nc3nonc3C)nn2)cc1`: 3%; `CCCC(CCC)C(=O)NCCN1CCOCC1`: 0%.

In the case of `CCOc1ccccc1NC(=O)CCSc1nc2n[nH]c(C)c2c(=N)n1-c1ccccc1Cl`, the inhibition is 10%.
